# Measured values published in PubChem BioAssay (NCATS).
# Records with an inconclusive call do not appear. A call without a number means that no potency is given here. Calls of active or inactive are those of the source. Unless noted, the call rests on the fitted dose curve; in most records, active means well fitted curve in the direction sought with a large enough effect; inconclusive means small, poorly fitted or top-dose-only effect, or another doubt; inactive means no such curve, though single readings can be large; an effect the other way counts as inactive or inconclusive.
# Tests used:
# [1] = biological target: Rap guanine nucleotide exchange factor 3 (Homo sapiens) (UniProt O95398); test: Confirmatory qHTS for agonist of cAMP-regulated guanine nucleotide exchange factor 3 (EPAC1) (AID 1645881); details: EPAC1 Rap1B BODIPY-GDP exchange fluorescence; series mostly up to 154 µM;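 further: EPAC1 catalysed release of BODIPY-GDP from Rap1B seen as fluorescence loss; nearly all actives have a fitted effect of over 75% in size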
# Sequence of Rap guanine nucleotide exchange factor 3 (Homo sapiens) (O95398 whole entry, looked up): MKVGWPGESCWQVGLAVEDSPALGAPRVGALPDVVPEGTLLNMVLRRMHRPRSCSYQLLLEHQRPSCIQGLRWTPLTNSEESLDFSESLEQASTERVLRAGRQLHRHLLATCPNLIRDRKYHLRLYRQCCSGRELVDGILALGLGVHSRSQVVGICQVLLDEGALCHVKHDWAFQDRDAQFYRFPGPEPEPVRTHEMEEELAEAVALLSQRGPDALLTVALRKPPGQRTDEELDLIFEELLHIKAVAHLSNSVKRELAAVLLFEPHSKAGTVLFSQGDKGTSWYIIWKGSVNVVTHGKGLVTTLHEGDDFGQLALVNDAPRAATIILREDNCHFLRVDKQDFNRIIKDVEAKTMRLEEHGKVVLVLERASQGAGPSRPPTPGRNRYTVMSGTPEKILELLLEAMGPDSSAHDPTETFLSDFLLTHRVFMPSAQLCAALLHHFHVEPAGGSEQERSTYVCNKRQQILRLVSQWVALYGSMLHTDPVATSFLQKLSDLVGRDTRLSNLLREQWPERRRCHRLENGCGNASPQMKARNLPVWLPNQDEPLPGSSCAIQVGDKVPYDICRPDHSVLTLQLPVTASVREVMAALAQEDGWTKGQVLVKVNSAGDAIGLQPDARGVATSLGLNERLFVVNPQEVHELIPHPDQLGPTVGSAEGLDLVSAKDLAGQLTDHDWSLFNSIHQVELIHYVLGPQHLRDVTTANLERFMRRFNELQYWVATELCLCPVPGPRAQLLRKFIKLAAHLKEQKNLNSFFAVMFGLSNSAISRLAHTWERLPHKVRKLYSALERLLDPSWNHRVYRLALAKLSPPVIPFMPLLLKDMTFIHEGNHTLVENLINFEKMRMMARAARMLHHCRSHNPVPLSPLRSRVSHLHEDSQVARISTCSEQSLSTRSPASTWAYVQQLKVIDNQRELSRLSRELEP
# [2] = biological target: Rap guanine nucleotide exchange factor 4 (Homo sapiens) (UniProt Q8WZA2); test: Confirmatory qHTS for agonist of cAMP-regulated guanine nucleotide exchange factor 4 (EPAC2) (AID 1645884); details: EPAC2 GEF activity, Rap1B-BODIPY-GDP fluorescence; series mostly up to 154 µM;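 further: nucleotide exchange releases bodipy-GDP from Rap1 and this lowers its fluorescence; nearly all actives have a fitted effect of over 65% in size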
# Sequence of Rap guanine nucleotide exchange factor 4 (Homo sapiens) (Q8WZA2 whole entry, looked up): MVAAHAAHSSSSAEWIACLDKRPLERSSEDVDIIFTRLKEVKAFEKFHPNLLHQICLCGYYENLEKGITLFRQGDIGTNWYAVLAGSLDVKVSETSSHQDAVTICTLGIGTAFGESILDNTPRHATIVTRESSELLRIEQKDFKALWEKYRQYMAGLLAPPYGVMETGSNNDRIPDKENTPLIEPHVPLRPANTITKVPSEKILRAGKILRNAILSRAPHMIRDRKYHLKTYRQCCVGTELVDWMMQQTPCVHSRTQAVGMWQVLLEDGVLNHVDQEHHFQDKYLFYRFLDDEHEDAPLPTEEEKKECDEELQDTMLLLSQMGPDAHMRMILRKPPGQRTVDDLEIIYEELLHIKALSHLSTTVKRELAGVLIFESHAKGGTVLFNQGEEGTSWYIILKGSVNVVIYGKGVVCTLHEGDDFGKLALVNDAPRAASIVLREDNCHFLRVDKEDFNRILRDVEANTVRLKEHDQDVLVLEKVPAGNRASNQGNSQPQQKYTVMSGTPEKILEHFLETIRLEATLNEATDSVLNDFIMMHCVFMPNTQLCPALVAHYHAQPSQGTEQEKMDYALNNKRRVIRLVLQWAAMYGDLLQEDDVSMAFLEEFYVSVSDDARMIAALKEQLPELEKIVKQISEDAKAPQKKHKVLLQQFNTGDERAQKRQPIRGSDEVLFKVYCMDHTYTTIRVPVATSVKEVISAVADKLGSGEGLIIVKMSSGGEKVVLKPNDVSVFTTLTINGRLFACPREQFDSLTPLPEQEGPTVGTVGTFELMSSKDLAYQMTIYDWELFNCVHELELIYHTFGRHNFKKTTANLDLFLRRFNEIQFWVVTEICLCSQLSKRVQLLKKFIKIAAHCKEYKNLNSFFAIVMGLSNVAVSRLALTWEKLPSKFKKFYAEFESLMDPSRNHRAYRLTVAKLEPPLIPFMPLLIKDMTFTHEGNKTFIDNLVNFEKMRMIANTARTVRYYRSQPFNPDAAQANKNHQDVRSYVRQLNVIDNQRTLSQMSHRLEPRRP
# [3] = biological target: Catechol O-methyltransferase (Homo sapiens) (UniProt P21964); test: Confirmatory Screen for Target Class Profiling of Small Molecule Inhibitors of Methyltransferases (AID 1745852; calls by dose curve; further: potency means the concentration at half of the fitted maximal effect); details: MTase-Glo luminescence, SAH detection, recombinant enzyme; measured here: COMT max response; stronger effect = lower value
# Sequence of Catechol O-methyltransferase (Homo sapiens) (P21964 whole entry, looked up): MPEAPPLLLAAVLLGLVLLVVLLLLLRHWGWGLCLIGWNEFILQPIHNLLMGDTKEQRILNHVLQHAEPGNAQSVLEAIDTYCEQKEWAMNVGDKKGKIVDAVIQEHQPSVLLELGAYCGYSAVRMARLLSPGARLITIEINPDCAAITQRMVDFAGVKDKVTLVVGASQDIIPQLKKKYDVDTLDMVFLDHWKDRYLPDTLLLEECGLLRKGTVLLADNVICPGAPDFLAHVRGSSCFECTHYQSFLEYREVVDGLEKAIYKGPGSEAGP
# [4] = biological target: Guanidinoacetate N-methyltransferase (Homo sapiens) (UniProt Q14353); test: as above; details: MTase-Glo luminescence, SAH detection, recombinant enzyme; activity change, negative = inhibition: at 57.3 µM (top of the series) unless noted
# [5] = biological target: Nicotinamide N-methyltransferase (Homo sapiens) (UniProt P40261); test: as above; details: MTase-Glo luminescence, SAH detection, recombinant enzyme; measured here: NNMT max response; stronger effect = lower value
# Sequence of Nicotinamide N-methyltransferase (Homo sapiens) (P40261 whole entry, looked up): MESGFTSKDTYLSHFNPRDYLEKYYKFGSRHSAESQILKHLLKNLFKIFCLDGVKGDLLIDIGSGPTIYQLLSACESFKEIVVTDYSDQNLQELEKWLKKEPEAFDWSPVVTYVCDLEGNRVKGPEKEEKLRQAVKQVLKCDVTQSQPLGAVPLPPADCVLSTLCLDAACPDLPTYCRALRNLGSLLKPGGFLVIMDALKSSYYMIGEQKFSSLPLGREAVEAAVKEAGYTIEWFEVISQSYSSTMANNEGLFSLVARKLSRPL
# [6] = biological target: Phenylethanolamine N-methyltransferase (Homo sapiens) (UniProt P11086); test: as above; details: MTase-Glo luminescence, SAH detection, recombinant enzyme; measured here: PNMT max response; stronger effect = lower value
# Sequence of Phenylethanolamine N-methyltransferase (Homo sapiens) (P11086 whole entry, looked up): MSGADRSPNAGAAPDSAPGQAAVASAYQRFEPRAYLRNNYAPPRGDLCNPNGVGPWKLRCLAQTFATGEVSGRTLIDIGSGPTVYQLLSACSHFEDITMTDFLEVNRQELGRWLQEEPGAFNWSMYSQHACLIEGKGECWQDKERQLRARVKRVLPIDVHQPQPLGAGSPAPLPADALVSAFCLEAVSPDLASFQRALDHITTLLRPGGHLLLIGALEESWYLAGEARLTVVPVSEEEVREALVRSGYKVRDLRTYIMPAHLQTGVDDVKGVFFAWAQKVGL
# [7] = biological target: Metallo-beta-lactamase type 2 (Klebsiella pneumoniae) (UniProt C7C422); test: qHTS to identify inhibitors of the New Delhi Metallo-beta-lactamase (NDM): assay validation screen against the NCATS LOPAC Collection (AID 1794843); details: NDM-1 enzyme, nitrocefin hydrolysis, absorbance 485 nm; series mostly up to 38.4 µM; further: potency means the concentration at half of the fitted maximal effect;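 on activity change, negative = inhibition: nitrocefin turnover by NDM-1 measured as 485 nm absorbance at plateau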
# Sequence of Metallo-beta-lactamase type 2 (Klebsiella pneumoniae) (C7C422 whole entry, looked up): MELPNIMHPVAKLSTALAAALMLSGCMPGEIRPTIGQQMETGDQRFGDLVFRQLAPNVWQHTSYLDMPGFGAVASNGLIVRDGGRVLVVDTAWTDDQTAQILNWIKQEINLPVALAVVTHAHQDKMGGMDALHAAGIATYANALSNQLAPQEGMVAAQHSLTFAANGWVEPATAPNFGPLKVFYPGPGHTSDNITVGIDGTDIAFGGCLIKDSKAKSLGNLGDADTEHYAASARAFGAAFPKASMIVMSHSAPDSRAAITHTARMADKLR
# Summary of the method: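 NDM-1 at 2 nM final in 50 mM HEPES pH 7.0, 1 uM ZnSO4, 0.01% Tween20, preincubated with LOPAC compounds pinned in DMSO; 50 uM nitrocefin (stock) added. Hydrolysis read as absorbance at 485 nm in the plateau phase.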
# [8] = biological target: Glutathione peroxidase 1 (Homo sapiens) (UniProt P07203); test: Primary qHTS Assay for Inhibitors of Recombinant Selenoprotein Glutathione Peroxidase 1 (GPX1) (AID 1845191); details: recombinant GPX1, GR-coupled NADPH fluorescence, 15 min; series mostly up to 48.8 µM; further: nearly all actives have a fitted effect of over 65% in size
# Sequence of Glutathione peroxidase 1 (Homo sapiens) (P07203 whole entry, looked up): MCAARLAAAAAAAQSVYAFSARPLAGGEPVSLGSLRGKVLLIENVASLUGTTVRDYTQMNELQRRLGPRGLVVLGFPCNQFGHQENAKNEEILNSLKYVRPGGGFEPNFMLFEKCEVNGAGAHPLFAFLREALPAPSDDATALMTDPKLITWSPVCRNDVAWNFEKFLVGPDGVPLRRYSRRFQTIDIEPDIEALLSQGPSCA
# Summary of the method: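 Recombinant GPX1 (10 nM final) was preincubated with compound for 30 min at room temperature, then reacted with 1 mM GSH, 0.5 mM CHP, 0.5 mM NADPH and 100 nM glutathione reductase; NADPH fluorescence (340/450 nm) was read at 0 and 15 min.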
# [9] = biological target: Phospholipid hydroperoxide glutathione peroxidase GPX4 (Homo sapiens) (UniProt P36969); test: Primary qHTS Assay for Inhibitors of Recombinant Selenoprotein Glutathione Peroxidase 4 (GPX4) (AID 1845192); details: recombinant GPX4, GR-coupled NADPH fluorescence, 15 min; series mostly up to 50 µM; further: nearly all actives have a fitted effect of over 65% in size
# Sequence of Phospholipid hydroperoxide glutathione peroxidase GPX4 (Homo sapiens) (P36969 whole entry, looked up): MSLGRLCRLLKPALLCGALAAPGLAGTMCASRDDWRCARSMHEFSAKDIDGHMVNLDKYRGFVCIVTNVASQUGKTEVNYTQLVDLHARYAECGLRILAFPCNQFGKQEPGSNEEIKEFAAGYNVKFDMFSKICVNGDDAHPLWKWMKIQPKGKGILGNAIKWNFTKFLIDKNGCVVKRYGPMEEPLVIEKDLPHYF
# Summary of the method: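 GR-coupled readout: 100 nM GR, 1 mM GSH, 0.5 mM NADPH; NADPH fluorescence (ex 340/em 450 nm) read at t=0 and after 15 min RT. GPX4 200 nM, preincubated 30 min with compound; substrate 0.5 mM CHP.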
# [10] = Primary qHTS for inhibitors of nuclear receptor binding SET domain protein 2 (NSD2) in an RCH-ACV wild type WT cells (2C) (AID 1645877); details: RCH-ACV (leukaemia line) NSD2 WT (2C) viability, CellTiter-Glo, 72 h; series mostly up to 44.9 µM; further: nearly all actives have a fitted effect of over 70% in size; further: potency means the concentration at half of the fitted maximal effect
# [11] = biological target: Rap guanine nucleotide exchange factor 3 (Homo sapiens) (UniProt O95398); test: Confirmatory qHTS for antagonist of cAMP-regulated guanine nucleotide exchange factor 3 (EPAC1) (AID 1645880); details: EPAC1 Rap1B-BODIPY-GDP exchange, fluorescence; series mostly up to 115 µM; further: nearly all actives have a fitted effect of over 55% in size
# Summary of the method: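 Nucleotide exchange uses 100 nM EPAC1, 250 nM RAP1B-BODIPY-GDP and 50 uM GDP, with compounds in a concentration-titration series. After 5 min at room temperature, fluorescence (480 nm ex/540 nm em) is read every 5 min for 30 min. Data are normalized to control ATA and DMSO.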
# [12] = biological target: Rap guanine nucleotide exchange factor 4 (Homo sapiens) (UniProt Q8WZA2); test: Confirmatory qHTS for antagonist of cAMP-regulated guanine nucleotide exchange factor 4 (EPAC2) (AID 1645885); details: EPAC2 Rap1B-BODIPY-GDP exchange fluorescence, biochemical; series mostly up to 114 µM; further: potency means the concentration at half of the fitted maximal effect; nearly all actives have a fitted effect of over 25% in size
# [13] = NCATS anti-infectives library activity on the primary C. elegans qHTS viability assay (AID 1745855; calls by dose curve; further: potency means the concentration at half of the fitted maximal effect); details: C. elegans worm area imaging, day 7; series mostly up to 41.8 µM
# Summary of the method: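 Viability is taken from GFP fluorescence of PE254-GFP-FLuc C. elegans imaged by laser cytometry over 7 days. Ten L1 worms per well grow at 21 °C on TOP10 E. coli capsules with titrated compound; levamisole marks toxicity.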
compound,measurement,setting,value
CCCCCc1cc(O)c2c(c1)OC(C)(C)[C@@H]1CCC(C)=C[C@@H]21,Potency,[1],inactive
same,Potency,[2],inactive
CCCN1CCc2cccc3c2[C@H]1Cc1ccc(O)c(O)c1-3,activity,[3],4.79%
same,"activity change, negative = inhibition",[4],5.72%
same,activity,[5],-3.62%
same,activity,[6],6.46%
same,Potency,[7],inactive
same,Potency,[8],inactive
same,Potency,[9],inactive
CN1CCc2cc(O)cc3c2[C@H]1Cc1ccc(O)c(O)c1-3,activity,[3],-101%
same,"activity change, negative = inhibition",[4],-1.59%
same,activity,[5],-4.5%
same,activity,[6],-1.47%
same,Potency,[7],inactive
same,Potency,[8],inactive
same,Potency,[9],inactive
CCc1c(C(=O)C(N)=O)c2c(OCC(=O)OC)cccc2n1Cc1ccccc1,Potency,[10],inactive
same,Potency,[9],inactive
CN(C(=O)Cc1ccccc1)C(CN1CCCC1)c1ccccc1 (stereo not drawn),Potency,[10],inactive
same,Potency,[9],inactive
C/C=C(\C)C(=O)O[C@H]1[C@H](OC(C)=O)[C@]2(CO)[C@H](O)[C@H](O)[C@]3(C)C(=CCC4[C@@]5(C)CC[C@H](O[C@@H]6O[C@H](C(=O)O)[C@@H](O)[C@H](O[C@@H]7OC[C@H](O)[C@H](O[C@@H]8OC[C@H](O)[C@H](O)[C@H]8O)[C@H]7O)[C@H]6O[C@@H]6O[C@H](CO)[C@@H](O)[C@H](O)[C@H]6O)C(C)(C)C5CC[C@]43C)[C@@H]2CC1(C)C (stereo partly drawn),"activity change, negative = cell killing",[10],2.35% [at 9.23 µM] (inactive)
same,"activity change, negative = inhibition",[9],2.03% [at 9.73 µM] (inactive)
CN(N=O)c1ccc(O)c(O)c1,activity,[3],-69.3%
same,Potency,[4],27.3 µM (active)
same,activity,[5],-14.9%
same,activity,[6],-27.8%
same,Potency,[7],12.6 µM (active)
same,Potency,[9],inactive
CN(N=O)c1cc(O)ccc1O,activity,[3],-96.7%
same,Potency,[4],24.3 µM (active)
same,activity,[5],-67.2%
same,activity,[6],-42.7%
same,Potency,[7],inactive
same,Potency,[8],inactive
same,Potency,[9],inactive
Cn1ncnc1COc1nn2c(-c3c(F)cccc3F)nnc2cc1C1CCC1,Potency,[10],inactive
same,Potency,[9],inactive
CNc1ccc2oc(C[C@H]3O[C@@]4(CC[C@H]3C)O[C@H]([C@H](C)C(=O)c3ccc[nH]3)[C@H](C)C[C@H]4C)nc2c1C(=O)O,activity,[3],-3.19%
same,Potency,[4],34.3 µM (active)
same,activity,[5],-35.2%
same,activity,[6],-4.07%
same,Potency,[8],inactive
same,Potency,[9],inactive
CN1CC[C@@]2(C)c3cc(O)ccc3N(C)C12 (stereo partly drawn),activity,[3],-27.2%
same,Potency,[4],24.3 µM (active)
same,activity,[5],-23.6%
same,activity,[6],-16.3%
same,Potency,[8],inactive
same,Potency,[9],inactive
O=C1C[C@@H]2OCC=C3CN4CC[C@]56c7ccccc7N1[C@H]5[C@H]2[C@H]3C[C@H]46,Potency,[10],inactive
same,Potency,[9],inactive
C[C@@](O)(COc1ccc(C#N)cc1)C(=O)Nc1ccc(C#N)c(C(F)(F)F)c1,Potency,[10],inactive
same,Potency,[9],inactive
COc1ccc2[nH]c3c(c2c1)CCNC3,activity,[3],-6.01%
same,"activity change, negative = inhibition",[4],5.37%
same,activity,[5],-13.7%
same,activity,[6],-2.07%
same,Potency,[8],inactive
same,Potency,[9],inactive
Cc1c(Cl)cccc1S(=O)(=O)Nc1nc(CC(=O)N2CCN(C)CC2)cs1,Potency,[10],inactive
same,Potency,[9],inactive
Cc1cn(C[C@H](N)C(=O)O)c(=O)n(Cc2cc(-c3ccccc3)sc2C(=O)O)c1=O,Potency,[10],inactive
same,Potency,[9],inactive
O=C1CN=C(c2ccccc2)c2cc(Cl)ccc2N1CC1CC1,outcome,[11],inactive
same,Potency,[1],inactive
same,Potency,[12],55.5 µM (active)
CC[C@H]1CN2CC[C@H]1C[C@@H]2[C@@H](O)c1ccnc2ccc(OC)cc12,Potency,[10],inactive
same,Potency,[9],inactive
CCn1cnc2c(Nc3cccc(Cl)c3)nc(N[C@@H]3CCCC[C@@H]3N)nc21,activity,[3],7.4%
same,"activity change, negative = inhibition",[4],4.82%
same,activity,[5],-17.5%
same,activity,[6],1.09%
same,Potency,[7],inactive
same,Potency,[8],inactive
same,Potency,[9],inactive
COC(=O)N1CCN(C(=O)Cc2ccc(Cl)c(Cl)c2)[C@@H](CN2CCCC2)C1,Potency,[10],inactive
same,Potency,[9],inactive
C=C1[C@@H]2CC[C@@]3(C)[C@H](c4ccoc4)OC(=O)C[C@]13O[C@H]1CC(=O)C(C)(C)[C@H](C(OC(C)=O)C(=O)OC)[C@]12C (stereo partly drawn),Potency,[10],inactive
same,Potency,[9],inactive
CCCN(CCC)CCc1ccc(O)c(O)c1,activity,[3],153%
same,"activity change, negative = inhibition",[4],6.88%
same,activity,[5],-2.74%
same,activity,[6],-0.0665%
same,Potency,[7],inactive
same,Potency,[8],inactive
same,Potency,[9],inactive
N#CC(OC1OC(COC2OC(CO)C(O)C(O)C2O)C(O)C(O)C1O)c1ccccc1 (stereo not drawn),Potency,[10],inactive
same,Potency,[9],inactive
Cc1sc2ccccc2c1CC1=NCCN1,activity,[3],6.03%
same,"activity change, negative = inhibition",[4],4.23%
same,activity,[5],-6.99%
same,activity,[6],-30.1%
same,Potency,[8],inactive
same,Potency,[9],inactive
CC(C)(C)c1cc(O)ccc1O,Potency,[1],inactive
same,Potency,[2],inactive
C[C@@H]1[C@@H]2Cc3ccc(O)cc3[C@@]1(C)CCN2CC1CC1,activity,[3],7.89%
same,"activity change, negative = inhibition",[4],6.66%
same,activity,[5],-1.08%
same,activity,[6],4.55%
CC(C)(C)c1cc(C=C(C#N)C#N)cc(C(C)(C)C)c1O,activity,[3],-14.8%
same,"activity change, negative = inhibition",[4],-1.85%
same,activity,[5],-20.4%
same,activity,[6],-25.9%
same,Potency,[13],0.29 µM (active)
same,Potency,[7],inactive
same,Potency,[9],inactive
C[C@H]1O[C@@H](O[C@H]2C[C@@H](O)[C@]3(CO)C4C(CC[C@]3(O)C2)[C@@]2(O)CC[C@H](C3=CC(=O)OC3)[C@@]2(C)C[C@H]4O)[C@@H](O)[C@@H](O)[C@H]1O (stereo partly drawn),Potency,[10],0.383 µM (active)
same,Potency,[9],inactive
CCCn1c(C)c(C(=O)c2ccc3ccccc3c2)c2ccccc21,outcome,[11],inactive
same,Potency,[1],inactive
same,Potency,[2],inactive
CCCN1CC[C@@H]2c3cc(O)ccc3CC[C@@H]21,activity,[3],1.91%
same,"activity change, negative = inhibition",[4],0.453%
same,activity,[5],-3.17%
same,activity,[6],-0.789%
same,Potency,[8],inactive
same,Potency,[9],inactive
CCC1NC(=O)C2C(Cl)C(Cl)CN2C(=O)C(C(C)O)NC(=O)CC(c2ccccc2)NC(=O)C(CO)NC1=O (stereo not drawn),Potency,[10],inactive
same,Potency,[9],inactive
COC(=O)C12C(=O)C(C)(O)C(=O)C1(C)C(C)=CC1C34CCC(OC3=O)C(C)(CO)C4CCC12C (stereo not drawn),Potency,[10],inactive
same,Potency,[9],inactive
CCCn1c(=O)c2[nH]c(C3CCCC3)nc2n(CCCOC(=O)c2ccc(S(=O)(=O)F)cc2)c1=O,Potency,[7],inactive
same,Potency,[8],inactive
same,Potency,[9],inactive
CN1CCc2cccc(Cl)c2CC1,Potency,[7],inactive
same,Potency,[8],inactive
same,Potency,[9],inactive
